From PubChem
HT1080 IDH1KD tx: HT-1080 IDH1 knockdown cell toxicity (counter line) | HT-1080 IDH1 knockdown viability, ATP luminescence, 48 h | 2% of 360,000 active | Potency, µM (top dose mostly 46.1 µM), usual class: cytotoxic
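Using the IDH1-knockdown HT-1080 line run in the same batch and compound series as the NT line, viability after 48 h at 37 °C was determined by CellTiter-Glo luminescence and expressed as % activity.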
KB-V1 MDR tox: KB-V1 MDR subline cytotoxicity. KB-V1 MDR cells viability, CellTiter-Glo, 72 h. Potency, µM (highest dose often 46.1 µM), hits mostly cytotoxic. 3.4% of 400,000 active. AID 1347076; note: nearly all actives have a fitted effect of over 60% in size
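Luminescent ATP read-out (CellTiter-Glo, 10 min) measures survival of drug-selected KB-V1 MDR cells after 72 h, 37 degrees C compound exposure. Medium: phenol-red-free DMEM, 10% FBS. Values from fitted concentration-response curves.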
SW480 rerep: induces DNA re-replication in SW480 colon adenocarcinoma cells; SW480 DNA re-replication, Hoechst DNA content imaging, 48 h; Potency, µM (series often up to 46.1 µM), usual class: activators; 1.8% of 340,000 active; AID 624297; note: nearly all actives have a fitted effect of over 55% in size
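Cells (250 per well) received 23 nL compound or DMSO by pin tool and were kept 48 hr at 37 C, 5% CO2. Nuclei were then stained with Hoechst for 40 min and scanned for DNA content.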
MCF10A rerep: DNA re-replication induction in MCF 10a cells; MCF 10A DNA re-replication, Hoechst nuclear intensity, 48 h; Potency, µM (series often up to 46.1 µM), hits mostly activators; 2.9% of 350,000 active; note: nearly all actives have a fitted effect of over 50% in size
HT1080NT lethal: kills 2HG-producing HT-1080-NT fibrosarcoma cells; Potency, µM (titrated, usually from 46.1 µM), hits mostly cytotoxic; HT-1080-NT fibrosarcoma viability, CellTiter-Glo ATP luminescence, 48 h; 1.6% of 360,000 active; AID 686970;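 note: NT is the 2HG producing partner of a matched IDH1 knockdown line; nearly all actives have a fitted effect of over 55% in size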
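Viability of the 2HG-overproducing fibrosarcoma line after 48 hours of compound exposure at 37 degrees C was determined by luminescence with CellTiter-Glo, and concentration-effect curves were then fitted and categorized.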
KB-3-1 tox: KB-3-1 parental cell cytotoxicity | Potency, µM (series often up to 46.1 µM), hits mostly cytotoxic | 1.4% of 400,000 active | KB-3-1 viability, CellTiter-Glo ATP luminescence, 72 h; note: nearly all actives have a fitted effect of over 60% in size
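Multi-concentration cytotoxicity screen in KB-3-1 cells grown in DMEM lacking phenol red with 10% FBS. After 72 h at 37 °C with compound, ATP-dependent luminescence was recorded.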
A number is an active result; i = inactive; ? = inconclusive; nt = no result shown; ! = not active in a repeat; [ ] = dose if it differs, or a comment. A selection: hits, their analogues and other compounds. The true share with any hit is near 7.9%. Calls come from the whole dose curve; as a rule, active = well fitted curve in the direction sought with a large enough effect; inconclusive = small, poorly fitted or top-dose-only effect, or another doubt; inactive = no such curve, though single readings can be large; an effect the other way counts as inactive or inconclusive.

SMILES | HT1080 IDH1KD tx | KB-V1 MDR tox | SW480 rerep | MCF10A rerep | HT1080NT lethal | KB-3-1 tox
Cc1ccc(S(=O)(=O)N(CC2CO2)c2cc(Cl)ccc2Cl)cc1 (stereo not given) | 23µM | ? | ? | ? | ? | ?
O=C(NCC1CCCO1)c1ccc2c(=O)n(Cc3ccc(Cl)cc3)c(=S)[nH]c2c1 (stereo not given) | i | i | i | i | i | i
O=C(COc1ccc(Cl)cc1)N1CCN(c2ccc([N+](=O)[O-])c(N3CCOCC3)c2)CC1 | i | 16µM | i | i | i | i
CN1CCc2c(sc3nc(SCC(N)=O)n(-c4ccccc4)c(=O)c23)C1 | i | i | i | i | i | i
C[C@H](CO)N1C[C@H](C)[C@H](CN(C)C(=O)Nc2ccc(F)cc2)OCc2ccccc2-c2c(n(C)c3ccccc23)C1=O | i | i | nt | nt | i | i
COC(=O)c1ccc(NC(=O)CSC2=Nc3ccccc3C3CC=NN23)cc1 (stereo not given) | i | 16µM | i | i | i | i
CC1CCCCN1c1ncnc2ccccc12 (stereo not given) | i | ? | i | i | 18µM | ?
Cc1onc(-c2ccccc2)c1C(=O)Nc1sccc1C#N | i | i | i | i | i | i
CCN(CC)c1ccc(C(=O)NNC(=O)Cn2c(=O)cnc3ccccc32)cc1 | i | i | nt | nt | i | i
O=C(Oc1cccc2cccnc12)c1ccco1 | i | ? | ? | ? | i | ?
CCCC1NC(=O)c2cc3ccccc3cc2-n2c1nc1cc(Cl)ccc1c2=O (stereo not given) | i | 12µM | nt | nt | i | 18µM
Clc1cccc(-c2ccc(/C=N/n3cnnc3)o2)c1Cl | i | 1.6µM | i | i | i | 6.5µM
COc1ccc(CNC(=O)c2c(N)n(CCCN3CCOCC3)c3nc4ccccc4nc23)cc1 | ? | ? | 2.6µM | ? | ? | i
Nc1cccc2nsnc12 | i | i | i | ? | ? | i
CCCNC(=O)CN1CCN(S(=O)(=O)c2ccc(Br)s2)CC1 | i | ? | i | i | i | i
COc1ccc(Cl)cc1NS(=O)(=O)c1ccc2[nH]c3c(c2c1)CCCC3 | nt | i | nt | nt | nt | i
Cc1[nH][nH]c(=O)c1C(c1ccc(-c2ccc(Cl)c(Cl)c2)o1)c1c(C)[nH][nH]c1=O | i | i | i | 2.9µM | i | i
CCN1CCN(Cc2ccc(NC(=O)c3cc(NC(=O)c4cncc(-c5cccs5)c4)cc(OC)c3)cc2C(F)(F)F)CC1 | 18µM | 18µM! | ? | 23µM | ? | ?
O=C(COc1ccc(Cl)cc1Cl)NC1CC1 | i | ? | nt | nt | i | i
Cc1ccccc1OCC(O)Cn1c2ccccc2c2ccccc21 (stereo not given) | ? | 20.6µM | 23.1µM | i | ? | i
CC(=O)Nc1c(Br)cc2c(c1Br)Cc1cc([N+](=O)[O-])ccc1-2 | i | ? | 4.1µM | ? | i | i
CCC(=O)OCC(=O)c1cc(C)n(-c2ccc(Br)cc2)c1C | i | 15µM | i | i | i | ?
CCCCn1cc(S(=O)(=O)c2ccc(Cl)cc2)c(=O)c2cc(F)c(N3CCCCC3)cc21 | nt | i | nt | nt | nt | i
CC(C)(C)c1ccc(C2CC2C(=O)N/N=C\c2cc3ccccc3nc2Cl)cc1 (stereo not given) | i | 10µM | i | i | i | i
O=C(O)CCn1cc(/C=C2\SC(=S)NC2=O)c(-c2ccccc2)n1 | i | i | i | i | i | i
SMILES | HT1080 IDH1KD tx | KB-V1 MDR tox | SW480 rerep | MCF10A rerep | HT1080NT lethal | KB-3-1 tox
CC1CNC(=S)N(c2ccccc2)C1=O (stereo not given) | i | i | i | i | i | i
Cc1ccc(C)c(OCC(=O)NCCNC(=O)COc2cc(C)ccc2C)c1 | i | 18µM | i | i | i | i
CC(C)(C)C1CCc2onc(C(=O)Nc3ccc(F)cc3F)c2C1 (stereo not given) | i | 23µM | i | i | i | i
COc1ccc2c(c1)N(C[C@@H](C)CN(C)C)c1ccccc1S2 | nt | nt | i | i | nt | nt
Cc1cc(N2CCN(c3ccc([N+](=O)[O-])c4cccnc34)CC2)c2ccccc2n1 | ? | ? | i | ? | ? | 16µM
CC(C)(C)n1nc(-c2ccc(F)cc2)c2c(N)ncnc21 | ? | i | i | i | ? | i
Cc1ccc([N+](=O)[O-])cc1-c1ccc(/C=C(\C#N)c2[nH]nc(N)c2C#N)o1 | 16.4µM | i | ? | ? | ? | ?
